The values that follow come from the supplement of paper PMC11732987, “Enantioselective OTUD7B fragment discovery through chemoproteomics screening and high-throughput optimisation” (Communications Chemistry, 2025).

Unmarked numbers belong to inactive results.

Assay in all cases: log2 ratio of Biotin-Ahx-Ub-VS probe labelling (fragment/DMSO); higher = less target engagement (more negative = stronger competition), active = hit call of the paper (q ≤ 0.05, log2 ratio ≤ -1)
Details in all cases: compound concentration: 200 uM; treatment time: 3 h

One experiment addresses T1, OTUD6B (UniProt Q8N6M0).
T1 sequence (whole entry): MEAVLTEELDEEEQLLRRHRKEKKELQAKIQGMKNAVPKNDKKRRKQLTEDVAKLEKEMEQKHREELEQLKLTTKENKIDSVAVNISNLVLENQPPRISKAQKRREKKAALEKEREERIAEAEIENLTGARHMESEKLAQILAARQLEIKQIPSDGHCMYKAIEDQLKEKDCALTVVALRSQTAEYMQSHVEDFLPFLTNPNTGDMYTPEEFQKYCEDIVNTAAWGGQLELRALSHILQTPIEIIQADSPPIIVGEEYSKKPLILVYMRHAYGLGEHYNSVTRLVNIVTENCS
The procedure, abridged: (§1)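 HEK293T lysate, 495 µg per sample in Tris/CHAPS/IGEPAL buffer with protease inhibitors, was treated in triplicate with fragment at 200 µM or vehicle for 3 h and then with Biotin-Ahx-Ub-VS at 0.5 µM final for 1 h. Labelled DUBs were NeutrAvidin-enriched, digested with LysC and trypsin, and run by diaPASEF LC-MS/MS. Spectronaut label-free quantities were global-median-normalised, and values are average log2 fragment/vehicle ratios by unpaired t-test on proteins with ≥2 unique peptides.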

For the next experiment, the target named is T2, OTUD7B (UniProt Q6GQQ9).
T2 sequence (whole entry): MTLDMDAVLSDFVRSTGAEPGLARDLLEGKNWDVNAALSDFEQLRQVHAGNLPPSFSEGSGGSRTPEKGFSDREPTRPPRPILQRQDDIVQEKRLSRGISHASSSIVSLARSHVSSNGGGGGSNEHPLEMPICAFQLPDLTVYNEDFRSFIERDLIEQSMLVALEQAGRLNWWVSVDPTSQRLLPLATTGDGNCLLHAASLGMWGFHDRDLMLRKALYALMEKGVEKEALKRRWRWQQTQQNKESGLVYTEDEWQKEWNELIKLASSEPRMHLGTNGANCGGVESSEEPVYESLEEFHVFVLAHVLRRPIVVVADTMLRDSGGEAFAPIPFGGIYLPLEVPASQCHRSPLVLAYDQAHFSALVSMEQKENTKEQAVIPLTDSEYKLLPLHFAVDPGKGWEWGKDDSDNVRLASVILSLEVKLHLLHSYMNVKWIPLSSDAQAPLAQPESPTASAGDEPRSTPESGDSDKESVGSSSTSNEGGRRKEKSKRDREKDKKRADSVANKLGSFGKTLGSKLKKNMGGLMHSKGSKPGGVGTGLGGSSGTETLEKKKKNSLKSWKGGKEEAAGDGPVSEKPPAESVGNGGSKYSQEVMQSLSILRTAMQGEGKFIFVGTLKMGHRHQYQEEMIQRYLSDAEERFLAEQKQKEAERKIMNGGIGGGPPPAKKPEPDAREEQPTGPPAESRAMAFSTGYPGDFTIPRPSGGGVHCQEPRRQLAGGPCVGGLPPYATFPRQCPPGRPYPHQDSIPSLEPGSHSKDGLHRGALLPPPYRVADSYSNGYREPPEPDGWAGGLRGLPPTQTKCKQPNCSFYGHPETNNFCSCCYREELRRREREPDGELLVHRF
The method, boiled down:
as §1

The next experiment addresses PRPF8 (UniProt Q6P2Q9). The method, boiled down:
as §1

A further experiment deals with T3, PSMD7 (UniProt P51665).
T3 sequence (whole entry): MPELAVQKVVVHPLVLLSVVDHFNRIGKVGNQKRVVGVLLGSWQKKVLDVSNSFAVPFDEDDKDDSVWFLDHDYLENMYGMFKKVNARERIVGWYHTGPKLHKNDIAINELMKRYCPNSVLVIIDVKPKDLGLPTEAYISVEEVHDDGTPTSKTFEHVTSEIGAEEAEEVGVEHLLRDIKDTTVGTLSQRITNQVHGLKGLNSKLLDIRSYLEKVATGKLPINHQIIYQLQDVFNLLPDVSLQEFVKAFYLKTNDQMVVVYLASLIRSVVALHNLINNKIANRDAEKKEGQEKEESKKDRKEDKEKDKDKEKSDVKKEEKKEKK
The procedure, abridged: as §1

The next experiment addresses UCHL1 (UniProt P09936). The method, boiled down: as §1
Another experiment concerns the target T4, UCHL3 (UniProt P15374).
T4 sequence (whole entry): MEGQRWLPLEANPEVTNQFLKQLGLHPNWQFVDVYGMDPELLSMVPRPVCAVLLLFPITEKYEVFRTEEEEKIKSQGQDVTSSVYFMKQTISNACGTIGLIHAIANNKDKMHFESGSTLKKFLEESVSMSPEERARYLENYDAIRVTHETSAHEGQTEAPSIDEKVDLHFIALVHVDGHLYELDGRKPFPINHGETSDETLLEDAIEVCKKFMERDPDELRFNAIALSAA
The procedure, abridged:
as §1

The target of a further experiment is T5, UCHL5 (UniProt Q9Y5K5).
T5 sequence (whole entry): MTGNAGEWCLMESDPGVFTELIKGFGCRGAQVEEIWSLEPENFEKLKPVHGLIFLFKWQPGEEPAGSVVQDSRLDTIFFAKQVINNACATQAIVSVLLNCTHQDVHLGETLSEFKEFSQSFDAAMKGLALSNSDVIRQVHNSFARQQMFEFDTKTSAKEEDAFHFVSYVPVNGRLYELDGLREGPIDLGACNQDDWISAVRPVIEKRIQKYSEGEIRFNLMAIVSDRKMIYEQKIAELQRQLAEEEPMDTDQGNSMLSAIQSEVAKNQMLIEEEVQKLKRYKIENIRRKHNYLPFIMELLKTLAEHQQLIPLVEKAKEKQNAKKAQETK
The method, boiled down:
as §1

Another experiment has as its target USP10 (UniProt Q14694). The method, boiled down:
as §1

The target in a further experiment is T6, USP15 (UniProt Q9Y4E8).
T6 sequence (whole entry): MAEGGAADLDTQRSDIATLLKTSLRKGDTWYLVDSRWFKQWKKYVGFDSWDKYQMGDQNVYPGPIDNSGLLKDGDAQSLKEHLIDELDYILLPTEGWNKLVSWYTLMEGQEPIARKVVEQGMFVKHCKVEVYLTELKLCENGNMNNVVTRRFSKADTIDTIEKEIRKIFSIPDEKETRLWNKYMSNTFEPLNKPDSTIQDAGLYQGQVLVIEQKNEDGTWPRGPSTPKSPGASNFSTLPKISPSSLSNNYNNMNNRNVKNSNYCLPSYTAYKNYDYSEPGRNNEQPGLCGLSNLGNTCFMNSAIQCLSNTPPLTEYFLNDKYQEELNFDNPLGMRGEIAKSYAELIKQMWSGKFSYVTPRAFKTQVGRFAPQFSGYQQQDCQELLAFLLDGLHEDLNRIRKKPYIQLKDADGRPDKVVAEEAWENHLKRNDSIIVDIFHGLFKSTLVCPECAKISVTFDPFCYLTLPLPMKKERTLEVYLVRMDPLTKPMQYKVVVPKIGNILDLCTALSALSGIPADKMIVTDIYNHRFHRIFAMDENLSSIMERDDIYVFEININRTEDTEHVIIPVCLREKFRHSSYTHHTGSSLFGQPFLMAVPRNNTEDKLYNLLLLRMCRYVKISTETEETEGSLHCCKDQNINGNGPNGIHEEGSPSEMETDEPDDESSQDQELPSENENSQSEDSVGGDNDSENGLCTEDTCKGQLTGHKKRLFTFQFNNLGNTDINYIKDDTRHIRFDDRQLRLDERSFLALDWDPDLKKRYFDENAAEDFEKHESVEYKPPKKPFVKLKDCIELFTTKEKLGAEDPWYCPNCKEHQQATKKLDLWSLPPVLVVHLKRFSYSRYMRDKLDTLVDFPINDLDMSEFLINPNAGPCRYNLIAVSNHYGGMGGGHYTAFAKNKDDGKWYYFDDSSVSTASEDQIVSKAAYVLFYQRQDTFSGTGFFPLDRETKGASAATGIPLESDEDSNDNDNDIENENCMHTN
The procedure, abridged: as §1

Another experiment deals with USP16 (UniProt Q9Y5T5). The procedure, abridged: as §1
Chain of USP16 (Q9Y5T5 whole entry, looked up): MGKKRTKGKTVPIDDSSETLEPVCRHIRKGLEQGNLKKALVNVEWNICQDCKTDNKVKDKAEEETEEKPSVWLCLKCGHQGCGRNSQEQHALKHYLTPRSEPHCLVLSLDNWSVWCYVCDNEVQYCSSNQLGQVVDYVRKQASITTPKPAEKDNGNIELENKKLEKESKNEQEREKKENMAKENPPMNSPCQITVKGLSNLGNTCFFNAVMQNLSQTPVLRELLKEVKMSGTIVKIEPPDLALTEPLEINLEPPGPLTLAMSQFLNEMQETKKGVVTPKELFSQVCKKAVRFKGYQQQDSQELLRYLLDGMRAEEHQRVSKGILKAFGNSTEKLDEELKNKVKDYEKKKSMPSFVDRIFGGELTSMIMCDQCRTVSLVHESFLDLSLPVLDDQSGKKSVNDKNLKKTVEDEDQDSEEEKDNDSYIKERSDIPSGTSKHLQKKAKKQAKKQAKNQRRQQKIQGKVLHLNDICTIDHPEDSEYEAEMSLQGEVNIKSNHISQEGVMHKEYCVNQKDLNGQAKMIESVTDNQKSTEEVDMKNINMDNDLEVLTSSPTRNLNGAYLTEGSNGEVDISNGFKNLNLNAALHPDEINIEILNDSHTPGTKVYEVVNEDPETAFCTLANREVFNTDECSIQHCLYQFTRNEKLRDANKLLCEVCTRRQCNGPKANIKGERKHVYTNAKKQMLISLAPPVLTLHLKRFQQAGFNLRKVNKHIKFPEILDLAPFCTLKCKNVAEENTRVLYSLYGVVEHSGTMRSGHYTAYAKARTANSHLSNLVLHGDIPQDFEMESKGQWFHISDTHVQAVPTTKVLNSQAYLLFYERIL

Chain of USP10 (Q14694 whole entry): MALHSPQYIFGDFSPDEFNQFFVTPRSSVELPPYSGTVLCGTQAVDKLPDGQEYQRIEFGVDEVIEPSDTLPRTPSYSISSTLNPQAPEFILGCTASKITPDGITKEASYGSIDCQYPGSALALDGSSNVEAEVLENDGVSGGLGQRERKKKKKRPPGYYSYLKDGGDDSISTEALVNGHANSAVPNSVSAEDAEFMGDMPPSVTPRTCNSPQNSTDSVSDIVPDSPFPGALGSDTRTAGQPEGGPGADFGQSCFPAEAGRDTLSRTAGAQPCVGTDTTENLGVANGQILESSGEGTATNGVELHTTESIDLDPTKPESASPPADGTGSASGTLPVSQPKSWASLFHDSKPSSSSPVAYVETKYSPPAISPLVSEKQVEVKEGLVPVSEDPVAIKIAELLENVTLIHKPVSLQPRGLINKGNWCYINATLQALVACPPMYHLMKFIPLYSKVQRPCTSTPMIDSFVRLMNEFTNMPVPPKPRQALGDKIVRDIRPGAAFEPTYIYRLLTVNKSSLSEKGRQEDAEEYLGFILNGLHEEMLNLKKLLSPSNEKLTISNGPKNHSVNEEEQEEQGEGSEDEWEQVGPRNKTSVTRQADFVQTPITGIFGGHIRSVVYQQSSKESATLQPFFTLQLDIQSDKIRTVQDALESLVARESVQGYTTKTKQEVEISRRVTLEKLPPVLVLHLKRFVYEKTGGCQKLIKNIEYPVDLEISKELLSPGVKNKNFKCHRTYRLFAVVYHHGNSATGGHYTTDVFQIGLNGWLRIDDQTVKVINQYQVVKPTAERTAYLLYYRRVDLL
Chain of UCHL1 (P09936 whole entry, looked up): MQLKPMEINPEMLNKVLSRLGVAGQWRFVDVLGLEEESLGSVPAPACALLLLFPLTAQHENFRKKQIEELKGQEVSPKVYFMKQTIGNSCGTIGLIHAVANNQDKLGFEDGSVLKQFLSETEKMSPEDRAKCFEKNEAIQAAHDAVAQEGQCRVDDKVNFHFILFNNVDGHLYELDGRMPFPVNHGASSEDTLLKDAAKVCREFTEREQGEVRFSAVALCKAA

Consider `Cl.O=C(CCl)NCCN1CCc2ccccc21`, for which the “log2 ratio of Biotin-Ahx-Ub-VS probe labelling” value with OTUD6B is -0.983; in the experiment with OTUD7B, -0.675; with PRPF8, 0.014; with PSMD7 it was -0.0696; with UCHL1, -2.25 (active); in the experiment with UCHL3, -0.556. The “log2 ratio of Biotin-Ahx-Ub-VS probe labelling” value in the experiment with UCHL5 is -1.03 (active); with USP10, -0.344; in the experiment with USP15, -0.991; with USP16, -0.252.
